Where a name gives a salt, the structure may show the parent alone.
What was measured:
Settings in all cases: incubation time: 27 h, anaerobic, 37 °C;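 for the amine columns active = adjusted P below 0.05 in both replicates with a change the same way and a mean fold change under 0.8 or over 1.25; inactive = the rest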
[1] = tested on: Clostridium sporogenes DSM 1664; assay: growth (OD595) fold change vs plate DMSO controls (fold change (ratio)); higher = more growth
Outline: (§1)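 Shaken 96-well cultures in mGAM, grown anaerobically for 27 h at 37 °C, were read at 595 nm. OD came from blank-subtracted readings, corrected for background with 20 µM compound solutions in water and scaled by a calibration factor of 5. Growth is the fold change versus the plate's median DMSO control. Values average 2 biological replicates, and any fold change above 1.5 is NA.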

[2] = tested on: Escherichia coli IAI1; assay: as above
Outline: as §1

[3] = tested on: Klebsiella aerogenes DSM 30053; assay: as above
Outline: as §1

[4] = tested on: Ruminococcus gnavus DSM 108212; assay: as above
Outline: as §1

[5] = tested on: Klebsiella aerogenes DSM 30053; assay: fold change of Histamine concentration vs plate DMSO controls (fold change (ratio)); higher = more amine produced, active = hit call of the paper (significant change in both replicates, either direction)
Outline: (§2)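 Amine values are fold changes relative to DMSO-only wells on the same plate. They derive from 27 h, 37 °C anaerobic mGAM cultures of four gut bacterial strains in 80 µL wells, dosed at 20 µM final, or 50 µM final for sweeteners. Extraction of the whole culture, LC–triple-quadrupole MS in dynamic MRM mode, external calibration curves and within-batch drift correction were used, with 2 biological replicates averaged.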

[6] = tested on: Clostridium sporogenes DSM 1664; assay: fold change of Tryptamine concentration vs plate DMSO controls (fold change (ratio)); higher = more amine produced, active = hit call of the paper (significant change in both replicates, either direction)
Outline: as §2

[7] = tested on: Ruminococcus gnavus DSM 108212; assay: as above
Outline: as §2

[8] = tested on: Escherichia coli IAI1; assay: fold change of Putrescine concentration vs plate DMSO controls (fold change (ratio)); higher = more amine produced, active = hit call of the paper (significant change in both replicates, either direction)
Outline: as §2

[9] = tested on: Klebsiella aerogenes DSM 30053; assay: as above
Outline: as §2

[10] = tested on: Escherichia coli IAI1; assay: fold change of Cadaverine concentration vs plate DMSO controls (fold change (ratio)); higher = more amine produced, active = hit call of the paper (significant change in both replicates, either direction)
Outline: as §2

[11] = tested on: Klebsiella aerogenes DSM 30053; assay: as above
Outline: as §2

[12] = tested on: Ruminococcus gnavus DSM 108212; assay: fold change of 2-Phenylethylamine concentration vs plate DMSO controls (fold change (ratio)); higher = more amine produced, active = hit call of the paper (significant change in both replicates, either direction)
Outline: as §2

SMILES | growth [1] | growth [2] | growth [3] | growth [4] | fold change of Histamine concentration [5] | fold change of Tryptamine concentration [6] | fold change of Tryptamine concentration [7] | fold change of Putrescine concentration [8] | fold change of Putrescine concentration [9] | fold change of Cadaverine concentration [10] | fold change of Cadaverine concentration [11] | fold change of 2-Phenylethylamine concentration [12]
COc1cc([C@@H]2c3cc4c(cc3[C@@H](O[C@@H]3O[C@@H]5CO[C@@H](C)O[C@H]5[C@H](O)[C@H]3O)[C@H]3COC(=O)[C@H]23)OCO4)cc(OC)c1O [Etoposide] (20 µM) | 0.285 | 1.05 | 1.2 | 0.101 | 0.858 (inactive) | 0.403 (active) | 0.248 (active) | 1.08 (inactive) | 0.982 (inactive) | 0.966 (inactive) | 1.03 (inactive) | 0.236 (active)
CN(C)CCCO[C@@H]1[C@H]2OC(C)(C)O[C@H]2O[C@@H]1[C@H](O)CO [Amiprilose hydrochloride] (20 µM) | 1.09 | 1.03 | 1.01 | 1.1 | 1.07 (inactive) | 1.04 (inactive) | 1.04 (inactive) | 0.973 (inactive) | 1.02 (inactive) | 0.994 (inactive) | 0.992 (inactive) | 1.01 (inactive)
CC[C@H]1OC(=O)[C@H](C)[C@@H](O[C@H]2C[C@@](C)(OC)[C@@H](O)[C@H](C)O2)[C@H](C)[C@@H](O[C@@H]2O[C@H](C)C[C@H](N(C)C)[C@H]2O)[C@](C)(O)C[C@@H](C)/C(=N\OCOCCOC)[C@H](C)[C@@H](O)[C@]1(C)O [Roxithromycin] (20 µM) | 0.00175 | 0.826 | 0.95 | 0.194 | 0.995 (inactive) | 0.0367 (active) | 0.0981 (active) | 0.576 (active) | 0.973 (inactive) | 0.909 (inactive) | 1 (inactive) | 0.123 (active)
O=P(O)(O)C(O)(Cn1ccnc1)P(=O)(O)O [Zoledronic acid hydrate] (20 µM) | 1.08 | 0.974 | 0.978 | 1 | 1.08 (inactive) | 0.973 (inactive) | 0.629 (inactive) | 0.987 (inactive) | 1.02 (inactive) | 1.05 (inactive) | 1 (inactive) | 0.627 (inactive)
CCCCC1C(=O)N(c2ccccc2)N(c2ccc(O)cc2)C1=O (stereo not drawn) [Oxyphenbutazone] (20 µM) | 1.01 | 1 | 1.2 | 1.09 | 0.888 (inactive) | 1.3 (inactive) | 1.14 (inactive) | 1.21 (inactive) | 0.877 (inactive) | 0.973 (inactive) | 1.14 (inactive) | 1.23 (inactive)
CC(C)(C(=O)c1cccnc1)c1cccnc1 [Metyrapone] (20 µM) | 1.01 | 1.01 | 1.01 | 1 | 1.03 (inactive) | 1 (inactive) | 1 (inactive) | 0.985 (inactive) | 1.02 (inactive) | 1.01 (inactive) | 1 (inactive) | 1.01 (inactive)
CC1=C(/C=C/C(C)=C/C=C/C(C)=C\C(=O)O)C(C)(C)CCC1 [Isotretinoin] (20 µM) | 0.96 | 0.987 | 1.02 | 1.02 | 0.996 (inactive) | 0.977 (inactive) | 1.04 (inactive) | 1.01 (inactive) | 1.02 (inactive) | 0.97 (inactive) | 0.991 (inactive) | 1.05 (inactive)
Nc1ccccc1S(N)(=O)=O [o-Sulfanilamide] (20 µM) | 0.883 | 1.01 | 1.01 | 1 | 1.02 (inactive) | 0.958 (inactive) | 0.928 (inactive) | 1.03 (inactive) | 1.01 (inactive) | 1 (inactive) | 1 (inactive) | 0.905 (inactive)
CCN(CC)C(=O)/C(C#N)=C/c1cc(O)c(O)c([N+](=O)[O-])c1 [Entacapone] (20 µM) | 0.868 | 0.974 | 1.06 | 1.07 | 1.01 (inactive) | 0.961 (inactive) | 0.929 (inactive) | 0.993 (inactive) | 1.03 (inactive) | 0.977 (inactive) | 0.995 (inactive) | 0.896 (inactive)
CC(=O)OCC(=O)[C@@]1(OC(C)=O)[C@@H](C)C[C@H]2[C@@H]3C[C@H](F)C4=CC(=O)C=C[C@]4(C)[C@@]3(F)[C@@H](O)C[C@@]21C [Diflorasone Diacetate] (20 µM) | 1.05 | 0.996 | 0.978 | 0.993 | 1.03 (inactive) | 1.03 (inactive) | 1.01 (inactive) | 0.969 (inactive) | 1.01 (inactive) | 1.02 (inactive) | 0.989 (inactive) | 0.978 (inactive)
CNC(C)CCC=C(C)C (stereo not drawn) [Isometheptene mucate] (20 µM) | 0.966 | 0.977 | 1.01 | 1.24 | 1.09 (inactive) | 0.944 (inactive) | 1.01 (inactive) | 0.979 (inactive) | 1.04 (inactive) | 1.01 (inactive) | 1.02 (inactive) | 0.954 (inactive)
CN(C/C=C/c1ccccc1)Cc1cccc2ccccc12 [Naftifine hydrochloride] (20 µM) | 1.08 | 1.21 | 0.994 | 0.89 | 0.999 (inactive) | 0.99 (inactive) | 0.941 (inactive) | 1.08 (inactive) | 0.996 (inactive) | 1.34 (active) | 0.99 (inactive) | 1.01 (inactive)
CC(=O)Oc1cc(C(F)(F)F)ccc1C(=O)O [Triflusal] (20 µM) | 1.01 | 0.971 | 0.952 | 0.878 | 1 (inactive) | 1.03 (inactive) | 1.01 (inactive) | 1.04 (inactive) | 0.97 (inactive) | 0.988 (inactive) | 0.992 (inactive) | 1.02 (inactive)
NC(=O)NC1NC(=O)NC1=O (stereo not drawn) [Allantoin] (20 µM) | 1.05 | 1.14 | 1 | 1.09 | 1.02 (inactive) | 1.11 (inactive) | 1.17 (inactive) | 1.1 (inactive) | 0.972 (inactive) | 0.983 (inactive) | 1.02 (inactive) | 1.05 (inactive)
CS(=O)(=O)c1ccc([C@@H](O)[C@@H](CO)NC(=O)C(Cl)Cl)cc1 [Thiamphenicol] (20 µM) | 0.937 | 0.551 | 0.468 | 0.18 | 0.0658 (active) | 0.738 (active) | 0.141 (active) | 0.321 (active) | 0.426 (active) | 1.17 (inactive) | 0.957 (inactive) | 0.145 (active)
CN(C)CCCN1c2ccccc2Sc2ccc(Cl)cc21 [Chlorpromazine hydrochloride] (20 µM) | 0.986 | 1.21 | 1.03 | 1.29 | 0.88 (inactive) | 1.06 (inactive) | 0.908 (inactive) | 1.14 (inactive) | 0.959 (inactive) | 0.934 (inactive) | 1.01 (inactive) | 0.935 (inactive)
Cc1cc(C2CCCCC2)n(O)c(=O)c1 [Ciclopirox ethanolamine] (20 µM) | 0.962 | 1.05 | 1.06 | 1.13 | 0.978 (inactive) | 1.04 (inactive) | 1.02 (inactive) | 1.06 (inactive) | 0.994 (inactive) | 1 (inactive) | 1 (inactive) | 0.976 (inactive)
COc1ccc2cc1Oc1ccc(cc1)C[C@H]1c3c(cc4c(c3Oc3cc5c(cc3OC)CCN(C)[C@@H]5C2)OCO4)CCN1C [Cepharanthine] (20 µM) | 0.965 | 0.982 | 1.02 | 0.925 | 1.04 (inactive) | 0.993 (inactive) | 0.945 (inactive) | 0.952 (inactive) | 1.01 (inactive) | 1.03 (inactive) | 1 (inactive) | 0.981 (inactive)
COc1ccc(-c2noc(CC(=O)O)c2-c2ccc(OC)cc2)cc1 [Mofezolac] (20 µM) | 0.876 | 1.01 | 1 | 1.21 | 1.05 (inactive) | 0.988 (inactive) | 0.979 (inactive) | 1.03 (inactive) | 1 (inactive) | 0.987 (inactive) | 0.993 (inactive) | 0.96 (inactive)
C[C@H]1[C@@H](O)O[C@@H]2O[C@@]3(C)CC[C@H]4[C@H](C)CC[C@@H]1[C@@]24OO3 [Artenimol] (20 µM) | 1.03 | 1.03 | 0.982 | 1.04 | 1.01 (inactive) | 0.991 (inactive) | 1.01 (inactive) | 1.02 (inactive) | 1.01 (inactive) | 1.02 (inactive) | 1.01 (inactive) | 0.965 (inactive)
CC(C(=O)O)c1cccc(C(=O)c2ccccc2)c1 (stereo not drawn) [Ketoprofen] (20 µM) | 0.99 | 1.04 | 0.993 | 0.957 | 1.03 (inactive) | 0.984 (inactive) | 1.06 (inactive) | 1.1 (inactive) | 1.01 (inactive) | 1.02 (inactive) | 0.995 (inactive) | 1.12 (inactive)
CCOC(=O)[C@H](CCc1ccccc1)N[C@@H](C)C(=O)N1CCC[C@H]1C(=O)O [Enalapril maleate] (20 µM) | 1.07 | 1.07 | 1.05 | 1.15 | 0.936 (inactive) | 1 (inactive) | 1.09 (inactive) | 1.03 (inactive) | 0.959 (inactive) | 0.967 (inactive) | 1.02 (inactive) | 1.1 (inactive)
NC(=O)N1c2ccccc2C=Cc2ccccc21 [Carbamazepine] (20 µM) | 0.968 | 1.08 | 1.01 | 1.17 | 1.03 (inactive) | 0.973 (inactive) | 1.02 (inactive) | 1.03 (inactive) | 1 (inactive) | 1.04 (inactive) | 1.01 (inactive) | 0.987 (inactive)
Cc1cccc(C)c1NC(=O)C(C)N (stereo not drawn) [Tocainide hydrochloride] (20 µM) | 0.909 | 1.02 | 0.994 | 1.06 | 1.06 (inactive) | 1.01 (inactive) | 1.02 (inactive) | 1.03 (inactive) | 1 (inactive) | 0.983 (inactive) | 0.976 (inactive) | 1.05 (inactive)
